# EPAC2 agonist: EPAC2 (human) agonism. Q8WZA2. 0.079% of 360,000 active. Potency, µM (highest dose often 154 µM), actives largely listed as activators. EPAC2 activation, biochemical qHTS; response scale: 100% = 6.5 mM cAMP response; also: nearly all actives have a fitted effect of over 50% in size
#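 In this primary screen, activation is scored as increased exchange of BODIPY-GDP from Rap1B by 100 nM EPAC2, with 50 uM GDP as competitor. Signal is normalized to the 6.5 mM cAMP agonist control.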
# EPAC1 antag: antagonists of human EPAC1; 0.14% of 360,000 active; O95398; Potency, µM (highest dose often 115 µM), usual class: inhibitors; AID 720709; EPAC1 GEF assay, Rap1b-BODIPY-GDP exchange fluorescence; also: nearly all actives have a fitted effect of over 50% in size
# EPAC2 antag: EPAC2 (human) antagonism; Q8WZA2; EPAC2 GEF exchange of Rap1B-BODIPY-GDP, fluorescence; Potency, µM (top dose mostly 114 µM), usual class: inhibitors; 0.18% of 360,000 active; also: nearly all actives have a fitted effect of over 45% in size
# USP1 inh: USP1/UAF1 (human) deubiquitinase inhibition; O94782; recombinant USP1/UAF1, Ub-Rhodamine cleavage fluorescence; Potency, µM (titrated, usually from 57.1 µM), most hits filed as inhibitors; 0.23% of 390,000 active; also: nearly all actives have a fitted effect of over 60% in size
#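 Step one: compound is pinned into 1nM USP1/UAF1 in HEPES pH 7.8 buffer with TCEP. Step two: 15 min room-temperature incubation. Step three: Ub-Rho (150nM final) starts cleavage, tracked by fluorescence over six one-minute reads.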
# EPAC1 ag: EPAC1 (human) agonism; EPAC1 agonist qHTS, biochemical assay; response scale: 100% = response to 6.5 mM cAMP; Potency, µM (highest dose often 154 µM), hits mostly activators; 0.073% of 360,000 active; AID 720707; also: nearly all actives have a fitted effect of over 60% in size
#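 EPAC1 100 nM, Rap1B–BODIPY-GDP 250 nM, unlabeled GDP 50 uM; compound titration; 5 min RT; kinetic read ex480/em540 at 5-min intervals ×30 min; data normalized to 6.5 mM cAMP agonist control.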
# VDR inh: blocks the human vitamin D receptor | P11473 | VDR-SRC2-3 peptide fluorescence polarization, 2 h | Potency, µM, most hits filed as inhibitors | 0.93% of 400,000 active
# Target sequence (P11473 whole entry, looked up): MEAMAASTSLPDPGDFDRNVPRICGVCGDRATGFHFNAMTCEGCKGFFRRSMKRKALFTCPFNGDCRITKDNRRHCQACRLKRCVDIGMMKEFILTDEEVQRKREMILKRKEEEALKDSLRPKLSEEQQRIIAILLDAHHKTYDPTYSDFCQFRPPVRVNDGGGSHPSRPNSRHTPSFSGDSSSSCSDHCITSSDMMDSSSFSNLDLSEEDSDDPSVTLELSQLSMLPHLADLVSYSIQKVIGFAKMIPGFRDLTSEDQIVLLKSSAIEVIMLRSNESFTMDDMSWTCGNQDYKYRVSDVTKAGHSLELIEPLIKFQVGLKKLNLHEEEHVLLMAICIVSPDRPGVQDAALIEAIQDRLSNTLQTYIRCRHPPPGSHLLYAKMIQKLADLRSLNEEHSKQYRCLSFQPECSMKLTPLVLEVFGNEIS
#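 The screen uses fluorescence polarization to detect compounds that interfere with recruitment of the SRC2-3 coactivator peptide to VDR; plates are read after 2 h at room temperature.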
# A number is an active result; 0 = inactive; ? = inconclusive; - = no result given; ! = not confirmed by another sample. Sampled rows, rich in hits. Any-hit rate of the full collection: about 1.2%. Calls follow the shape of the dose curve; as a rule, active = well fitted curve in the direction sought with a large enough effect; inconclusive = small, poorly fitted or top-dose-only effect, or another doubt; inactive = no such curve, though single readings can be large; an effect the other way counts as inactive or inconclusive.
SMILES,EPAC2 agonist,EPAC1 antag,EPAC2 antag,USP1 inh,EPAC1 ag,VDR inh
Cc1ccc(N2C(S)=C(C#N)C(=O)NC23CCCCC3)cc1,0,0,0,0,0,32µM
CCCCCC(=O)N(O)C1CC(=O)N(c2ccccc2)C1=O (stereo unspecified),0,0,0,0,0,20µM
O=C(O)Cn1c(C(=O)Nc2nc(-c3ccccc3Cl)cs2)cc2ccccc21,-,-,-,-,-,56µM
Cc1ccn(S(=O)(=O)c2ccc(C(C)(C)C)cc2)n1,0,0,0,0,0,0
O=C(C=Cc1cccc(O)c1)c1ccccc1O,0,0,0,0,0,39.8µM
CC(C)C[C@H](NC(=O)[C@H](CCCCN)NC(=O)CNC(=O)[C@H](CC(C)C)NC(=O)[C@@H](NC(=O)[C@@H]1CSSC[C@H](N)C(=O)N[C@@H](CO)C(=O)N[C@@H](CC(N)=O)C(=O)N[C@@H](CC(C)C)C(=O)N[C@@H](CO)C(=O)N[C@@H]([C@@H](C)O)C(=O)N1)C(C)C)C(=O)N[C@@H](CO)C(=O)N[C@@H](CCC(N)=O)C(=O)N[C@@H](CCC(=O)O)C(=O)N[C@@H](CC(C)C)C(=O)N[C@@H](Cc1cnc[nH]1)C(=O)N[C@@H](CCCCN)C(=O)N[C@@H](CC(C)C)C(=O)N[C@@H](CCC(N)=O)C(=O)N[C@H](C(=O)N[C@@H](Cc1ccc(O)cc1)C(=O)N1CCC[C@H]1C(=O)N[C@@H](CCCNC(=N)N)C(=O)N[C@H](C(=O)N[C@@H](CC(N)=O)C(=O)N[C@H](C(=O)NCC(=O)N[C@@H](CO)C(=O)NCC(=O)N[C@H](C(=O)N1CCC[C@H]1C(N)=O)[C@@H](C)O)[C@@H](C)O)[C@@H](C)O)[C@@H](C)O,-,-,-,-,-,0
NS(=O)(=O)c1ccc2c(c1)C(=NO)c1cc(S(N)(=O)=O)ccc1-2,0,?,?,0,0,0
CN(C)c1cccc(NC(=O)C2(C)CC2(Cl)Cl)c1 (stereo unspecified),0,0,0,0,0,0
C=CCn1c(-c2ccc(S(=O)(=O)N3CCOCC3)cc2)csc1=Nc1ccccc1,7.9µM,0,0,0,0,0
CCCCC/C=C\CC(O)/C=C/c1cccc(CC(O)CCCCO)n1 (stereo unspecified),-,-,-,-,-,50µM!
CC1C/C(=C/c2ccccn2)C(=O)/C(=C/c2ccccn2)C1 (stereo unspecified),0,0,0,0,0,28µM
O=c1c(-c2c(O)cc(O)c3c(=O)cc(-c4ccc(O)cc4)oc23)c(-c2ccc(O)cc2)oc2cc(O)cc(O)c12,0,56µM,0,0,0,0
CCOc1ccc(/C=C2\SC(=S)N(C)C2=O)cc1OC,0,0,0,0,0,0
COc1ccc(N=Cc2cc(Cc3ccccc3Cl)cc([N+](=O)[O-])c2O)cc1OC,0,0,0,?,0,0
CNCc1ccccc1Sc1cc(O)ccc1O,0,0,0,0,0,35µM
O=C1c2ccccc2C(=O)C12OC2c1cccc2ccccc12 (stereo unspecified),0,?,?,14.1µM,0,12.6µM
CC(C)Oc1ccc(C(=O)CCN2CCOCC2)cc1,0,0,0,0,0,45µM
Cc1ccc(CN(C)c2nc(-c3cccnc3)nc3ccccc23)o1,0,0,0,0,0,0
COc1ccccc1C1(O)CCN(CCCn2c3ccccc3c3ccccc32)CC1,-,-,-,-,-,0
COc1cccc(NC(=O)c2sc3nc(C)c(C(=O)Nc4ccc(C)cc4C)c(-c4ccc(C)o4)c3c2N)c1,-,-,-,0,-,0
CCc1cccc2cc3c(N)c(C(=O)Nc4ccc(S(=O)(=O)N5CCCC5)cc4)sc3nc12,0,50µM,56µM,0,0,0
Cc1nn(C)c(=O)n1-c1ccccc1,0,0,0,0,0,0
Cc1ccc(Nc2nc(NCc3ccco3)nc3nccnc23)cc1C,-,-,-,-,-,0
CC(C)N(Cc1ccccc1)C(=O)CN1C(=O)CSc2ccc(S(=O)(=O)N3CCCC3)cc21,-,-,-,0,-,0
CC(Oc1ccc(-c2nnco2)cc1)C(=O)N1CCOCC1 (stereo unspecified),0,0,0,0,32µM,0
SMILES,EPAC2 agonist,EPAC1 antag,EPAC2 antag,USP1 inh,EPAC1 ag,VDR inh
CCOc1cc(/C=N/O)ccc1OCc1ccc(F)cc1,0,0,0,0,0,50µM
COc1ccccc1-c1nccc(Nc2ccc(F)cc2)n1,-,-,-,-,-,50µM
C[C@H]1O[C@@H](n2cnc3c(N)ncnc32)C[C@@H]1OP(=O)(O)OP(=O)(O)OP(=O)(O)O,-,-,-,-,-,0
CN(C)C(=O)c1ccc(-c2nccc(Nc3ccc(F)cc3)n2)cc1,-,-,-,-,-,50µM
CCCOc1ccc(C(=O)CCN2CCN(C(=O)OCC)CC2)cc1,0,0,0,0,0,45µM
COc1ccc2c(Cl)c(C(=O)N/N=C/c3ccc4c(c3)OCO4)sc2c1,0,0,0,0,0,0
Cc1ccc(N2CCN(Cc3nnc(-c4ccccc4F)o3)CC2)c(C)c1,-,-,-,0,-,0
Cc1cccn2c(=O)c(/C=C(\C#N)C(=O)NC3CCS(=O)(=O)C3)c(Oc3ccc(F)cc3)nc12 (stereo unspecified),0,0,0,0,0,20µM
COc1ccc(/C=C2\SC(=S)NC2=O)cc1OS(=O)(=O)c1ccc(NC(C)=O)cc1,0,?,50µM,0,0,0
CC[C@H](C)[C@H](NC(=O)[C@H](CO)NC(=O)[C@H](CC(C)C)NC(=O)[C@H](CO)NC(=O)[C@@H]1CCCN1C(=O)[C@H](CC(N)=O)NC(=O)[C@@H](N)CC(=O)O)C(=O)N[C@@H](CC(=O)O)C(=O)N[C@@H](CC(C)C)C(=O)N[C@H](C(=O)N[C@@H](Cc1ccccc1)C(=O)N[C@@H](Cc1cnc[nH]1)C(=O)N[C@@H](CC(C)C)C(=O)N[C@@H](CC(C)C)C(=O)N[C@@H](CCCNC(=N)N)C(=O)N[C@H](C(=O)N[C@@H](CC(C)C)C(=O)N[C@@H](CC(C)C)C(=O)N[C@@H](CCC(=O)O)C(=O)N[C@@H](CC(C)C)C(=O)N[C@@H](C)C(=O)N[C@@H](CCCNC(=N)N)C(=O)N[C@H](C(=O)N[C@@H](CCC(N)=O)C(=O)N[C@@H](CO)C(=O)N[C@@H](CCC(N)=O)C(=O)N[C@@H](CCCNC(=N)N)C(=O)N[C@@H](CCC(=O)O)C(=O)N[C@@H](CCCNC(=N)N)C(=O)N[C@@H](C)C(=O)N[C@@H](CCC(=O)O)C(=O)N[C@@H](CCC(N)=O)C(=O)N[C@@H](CC(N)=O)C(=O)N[C@@H](CCCNC(=N)N)C(=O)N[C@H](C(=O)N[C@H](C(=O)N[C@@H](Cc1ccccc1)C(=O)N[C@@H](CC(=O)O)C(=O)N[C@@H](CO)C(=O)N[C@H](C(N)=O)C(C)C)[C@@H](C)CC)[C@@H](C)CC)[C@@H](C)O)[C@@H](C)O)[C@@H](C)O,-,-,-,-,-,0
CC1=CC23C(=O)C(C=C(CO)[C@@H](O)[C@]2(O)[C@H]1O)[C@H]1[C@@H](C[C@H]3C)C1(C)C (stereo partly specified),-,-,-,-,-,0
O=C(Nc1ccc(F)c(Cl)c1)C1CCCN1S(=O)(=O)c1ccc(F)cc1 (stereo unspecified),-,-,-,?,-,0
CC(C)(C)c1ccc(S(=O)(=O)/C=C/C#N)cc1,-,-,-,-,-,6.3µM
COCCn1c2nc(=O)n(-c3ccccc3)c(=O)c-2nc2ccccc21,89.1µM,0,0,28.2µM,89.1µM,-
Cc1cccc(OCCOC(=O)Nc2ccccc2)c1,0,0,0,0,0,0
Nc1cccc2cc(S(=O)(=O)O)ccc12,0,?,0,7.08µM,0,0
COc1cc(OC)c(NC(=O)c2nn(C)c3c2COc2ccccc2-3)cc1Cl,-,-,-,0,-,0
O=C(NCc1cc(C(F)(F)F)ccc1Cl)c1cccc2c1C(=O)c1ccc(N3CCCCC3)cc1S2(=O)=O,0,0,0,20µM,0,0
Cc1nc(N)sc1-c1csc(Nc2ncccn2)n1,?,0,71µM,?,0,0
COc1cc(/C=C/c2[nH]c(=O)[nH]c(=O)c2[N+](=O)[O-])cc(OC)c1O,0,0,0,0,0,?
Cc1cc(C)c(C)c(S(=O)(=O)ON2C(=O)c3ccccc3C2=O)c1C,0,0,0,0,0,22µM
CC[C@H](C)[C@H](NC(=O)[C@H](N)Cc1ccc(O)cc1)C(=O)N[C@@H](CC(N)=O)C(=O)N[C@@H](CC(C)C)C(=O)N[C@H](C(=O)N[C@@H](C(=O)N[C@@H](CCCN=C(N)N)C(=O)N[C@@H](CCC(N)=O)C(=O)N[C@@H](CCCN=C(N)N)C(=O)N[C@H](Cc1ccc(O)cc1)C(N)=O)[C@@H](C)O)[C@@H](C)CC,-,-,-,-,-,0
C=C1CCN(C(Cc2ccccc2)C(=O)Nc2ccc(OC)cc2)S(=O)(=O)c2ccccc21 (stereo unspecified),-,-,-,-,-,0
CCOC(=O)/C(C#N)=C/c1cc2cc(C)c(C)cc2nc1Cl,0,0,0,0,0,0
CC1=Nc2ccccc2/C1=C/c1sc(=S)n(-c2cccc(C(=O)O)c2)c1O,0,56µM,?,28µM,0,0
CCOc1ccc(Br)cc1C1=NN(C(C)=O)C(c2ccc([N+](=O)[O-])s2)O1 (stereo unspecified),0,0,0,22µM,0,0
COc1ccc(/C=C2\OC(=S)N(C)C2=O)cc1,0,0,0,0,0,0
NS(=O)(=O)c1ccc(N=Nc2c(O)ccc3ccccc23)cc1,0,0,0,0,0,0
Nc1ccc(N2CCCCC2)c2nonc12,0,10µM,?,4.5µM,0,20µM

# Screens (PubChem)
